AMA1-RON2 inh = qHTS for Inhibitors of AMA1-RON; Towards Development of Antimalarial Drug Lead: Primary Screen | AID 720542, 2013 | Potency, µM (series often up to 58.2 µM), usual class: inhibitors | AlphaScreen AMA1-biotinylated RON2 peptide binding | 360,000 compounds, 0.2% hits; note: nearly all actives have a fitted effect of over 45% in size
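AMA1 (3D7) with his tag at 25 nM final met compounds first, then biotinylated RON2 peptide at 25 nM; detection used donor plus acceptor beads, 10 µg/mL apiece, read by AlphaScreen after 30 min at room temperature.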
Pf growth 48h = Primary qHTS for delayed death inhibitors of the malarial parasite plastid, 48 hour incubation | P. falciparum luciferase growth in erythrocytes, 48 h | Potency, µM (series often up to 28.7 µM), actives largely listed as inhibitors | 310,000 compounds, 5.9% hits | AID 504832, 2011
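Luciferase-expressing parasites in RBCs, 2% Hct / 0.1% parasitemia final; RPMI 1640 + 0.5% Albumax; 37 C, 5% CO2, one generation; luminescence read-out, lower signal = inhibition.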
Shiga toxin inh = A qHTS for Small Molecule Inhibitors of Shiga Toxin | 290,000 compounds, 9.2% hits | inhibition, % at 38.7 µM | Vero cells, Shiga toxin protein synthesis inhibition reporter; in the data active = inhibition mostly above about 28%, no sharp cut-off; inactive = mostly below about 43%
Cycloheximide cs = Cycloheximide Counterscreen for Small Molecule Inhibitors of Shiga Toxin; cell reporter, cycloheximide protein synthesis inhibition counterscreen; max response, %; 300,000 compounds, 12% hits; in the data active = max response mostly above about 13%, no sharp cut-off; inactive = mostly below about 14%; note: read at 38.3 µM for the half of the compounds with a filed dose
HCV inh = qHTS Assay for Inhibitors of Hepatitis C Virus (HCV); Huh7.5.1 HCVcc-Cre infection, luciferase reporter, 44 h; Potency, µM (series often up to 41.8 µM), most hits filed as inhibitors; 340,000 compounds, 3.4% hits
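Whole-lifecycle infectious HCVcc-Cre system; cells 1,000/well, compound then virus (~0.5 moi) added 4 h after plating, 44 h culture. Luciferase read 15 sec following 15 min substrate incubation, room temp.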
Pf growth 96h = Primary qHTS for delayed death inhibitors of the malarial parasite plastid, 96 hour incubation | P. falciparum luciferase reporter growth, 96 h | Potency, µM (series often up to 28.7 µM), usual class: inhibitors | 320,000 compounds, 6.9% hits
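Infected RBCs, 2% Hct / 0.05% parasitemia final; luciferase-reporter P. falciparum; cpd 96 h, 37 C, 5% CO2; luciferase detection reagent; luminescence.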
A number is an active result; . = inactive; ? = inconclusive; / = no result given; [ ] = another dose, or the depositor's remark. Most compounds without a hit are left out; they make up all but 21% or so of the library. Unless noted, calls come from the whole dose curve; as a rule, active = well fitted curve in the direction sought with a large enough effect; inconclusive = small, poorly fitted or top-dose-only effect, or another doubt; inactive = no such curve, though single readings can be large; an effect the other way counts as inactive or inconclusive.

SMILES	AMA1-RON2 inh	Pf growth 48h	Shiga toxin inh	Cycloheximide cs	HCV inh	Pf growth 96h
O=C(NC1CC2CCCC(C1)N2Cc1ccc(F)cc1)c1ccc(F)cc1 (centres undefined)	.	?	.	.	.	.
O=C(O)c1ccc(Nc2nc(-c3ccccc3)cs2)cc1	.	.	112.3	27.4	.	?
CC(=O)Nc1cc(-c2ccncc2)cn2c(-c3ccccc3)cnc12	.	/	/	/	/	/
O=C(Nc1ccccc1)C1=C[C@@H](c2csc3ccccc23)C[C@@H](OCc2ccc(CO)cc2)O1	.	?	.	.	0.32µM	9.3µM
CC(/C=C/c1ccc(O)cc1)=NNc1ccccc1	.	/	/	/	?	/
O=C1NC(c2ccccc2)=C(c2ccc3ccccc3n2)C(c2ccccc2)N1 (centres undefined)	.	12µM	.	.	?	5.2µM
COc1cccc(CNC(=O)CCS(=O)(=O)Cc2ccc(C)cc2)c1	.	.	.	.	.	.
CCc1nc2ccccc2c(C(=O)OCC(=O)Nc2cccc(S(=O)(=O)NC3=NCCCCC3)c2)c1C	.	?	.	.	8.9µM	.
Cc1nn(-c2ccccc2)c(C)c1-c1cc(C(=O)N/N=C/c2cccnc2)[nH]n1	/	.	.	.	/	.
CCN(CC)S(=O)(=O)c1ccc(N2CCN(C)CC2)c(NC(=O)COc2ccc(F)cc2Cl)c1	?	10.4µM	/	/	?	?
O=C(NC1CC1)c1cccc2c1C(=O)c1ccc(N3CCC(Cc4ccccc4)CC3)cc1S2(=O)=O	.	/	/	/	10µM	/
Cc1nnc(SCC(=O)NCc2ccccc2Cl)[nH]c1=O	.	.	.	.	.	.
Cc1c(CN2CCN(CC(C)(C)C)C(CCO)C2)[nH]c2ccccc12 (centres undefined)	.	?	.	.	?	?
COc1cc(C(=O)Nc2ccc(C(=O)c3cccs3)cc2)cc(OC)c1OC	.	?	.	.	?	9.28µM
CCOc1ccccc1N1CCN(CC(O)COc2ccc3c(C)cc(=O)oc3c2)CC1 (centres undefined)	.	8.3µM	.	.	?	.
CCc1ccc(/C=N/NC(=O)c2cc(-c3cccc([N+](=O)[O-])c3)n[nH]2)cc1	.	.	.	.	?	?
COc1ccc(S(=O)(=O)N2CCOCC2)cc1NC(=O)CSc1nnc(N)s1	.	.	/	/	.[8.37 µM]	.
Cc1cccc(-c2sc(Nc3ccccc3)n[n+]2-c2ccccc2)c1	.	?	/	/	.	.
O=C1NC[C@@H](CCCCN2C[C@H](Cc3ccc(O)cc3)N(CCc3ccc(O)cc3)C(=O)C2=O)N(CCc2ccc(O)cc2)C1=O	.	/	/	/	/	/
CCN1CCN(c2ccc(S(=O)(=O)N3CCCCC3)cc2NC(=O)Cc2c(F)cccc2Cl)CC1	.	?	.	.	?	13µM
COc1cc(CNCCc2c[nH]c3ccccc23)ccc1OCc1ccc(F)cc1	.	?	.	.	12.6µM	/
Cc1cc(N2CCCCC2)nc(NCc2ccccc2)n1	.	3.3µM	.	.	?	2.9µM
CC1(C(=O)Nc2ccc3c(c2)OCCO3)CN(S(C)(=O)=O)CC(=O)N1C1CCCCCC1 (centres undefined)	.	/	/	/	/	/
O=C(Nc1ccc(S(=O)(=O)Nc2ncccn2)cc1)c1cccc([N+](=O)[O-])c1	.	/	/	/	/	/
COc1ccc(CNC(=O)Nc2ccc(C)cc2)cc1	.	.	76	24	.	.
SMILES	AMA1-RON2 inh	Pf growth 48h	Shiga toxin inh	Cycloheximide cs	HCV inh	Pf growth 96h
COC(=O)c1ccc2c(=O)n(C3CCCCC3)c(SCC#N)nc2c1	.	.	70.9	.	.	.
Fc1cnc(Cl)nc1NC1CCCCC1	.	.	.	.	.	4.7µM
COC(=O)CCc1sc(Nc2ccccc2)nc1-c1ccc(OC)cc1	?	.	91	23	.	.
Cn1nc(-c2ccc(C(=O)Nc3cccc(Cl)c3)cc2)c2ccccc2c1=O	.	/	.	.	.	3.3µM
COC(=O)CN(c1cccc(OC)c1)S(C)(=O)=O	.	.	.	.	.	5.9µM
COc1ccc(/C=N/Nc2cc(C)nc3ccc(Br)cc23)cc1	?	0.26µM	.	.	6.3µM	0.47µM
Cn1c2ccccc2c2ccc3c(c21)C(=O)C=CC3=O	.	/	/	/	?	/
COc1ccc(NC(=O)N2CCCC(c3ccccc3)C2)cc1 (centres undefined)	.	.	.	17	.	2.1µM
Cc1ccc(S(=O)(=O)N(Cc2ccc([N+](=O)[O-])cc2)C(=O)N2CCN(C)CC2)cc1	.	.	/	/	.	.
CN1OC[C@@H]2CN[C@H](c3ccc(-c4cccc(F)c4)cc3)C[C@@H]21	.	/	/	/	/	/
Cc1cc(N2CCOCC2)ccc1/C=C1/SC(=O)NC1=O	.	.	.	30.9	.	.
CC(=O)Nc1ccc(S(=O)(=O)N(C)CC(=O)OC(C)C(=O)NC2(C#N)CCCCC2)cc1 (centres undefined)	.	/	/	/	/	/
NS(=O)(=O)c1ccc(CCNc2ccn3nc(-c4ccc(OCCN5CCOCC5)cc4)cc3n2)cc1	.	/	/	/	/	/
CC1CC(C)CN(CCCNC(=O)COc2cc(=O)n(C)c3ccccc23)C1 (centres undefined)	.	10µM	.	.	.	.
O=C(c1ccc2c(c1)OCO2)N1CCN(c2ccc(Cl)cc2)CC1	.	.	.	.	.	?
COc1ccc2cc(C(=O)/C=C/c3cc(OC)c(O)c(OC)c3)ccc2c1	.	?	.	.	?	?
Nc1nc(Nc2ccccc2)nc(NCc2ccccc2)c1[N+](=O)[O-]	.	?	.	.	?	?
CC(C)c1cc(CNC(=O)C2CCC(=O)N(CCc3ccc(Cl)cc3)C2)on1 (centres undefined)	.	?	.	.	.	.
O=C1CCC(C(=O)N2CCN(c3cnccn3)CC2)CN1CCc1cccc(F)c1 (centres undefined)	.	.	.	.	.	.
CCOc1cccc(-c2ccc3nncn3c2)c1	.	/	/	/	/	/
CCOC(=O)C1(Cc2cccc(Cl)c2)CCCN(C(=O)CN2C(=O)CSC2=O)C1 (centres undefined)	.	.	46	36	.	.

Bioassay records as filed in PubChem BioAssay.
